# Assay results: article PMC7862700, “An all-to-all approach to the identification of sequence-specific readers for epigenetic DNA modifications on cytosine”
# Experiments:
# Assay in all cases: DAPPL (digital affinity profiling via proximity ligation, sequencing); 10 mM Tris-HCl pH 7.5, 50 mM NaCl, 1 mM DTT, 4% glycerol, room temperature, 30 min; GST-TFs on glutathione beads, 16-mer random dsDNA library, 0.1% formaldehyde crosslink after washing; high values mean tight binding
# FEV = biological target: T1, FEV (Homo sapiens, UniProt Q99581 1-238); conditions: protein: recombinant; tags: N-terminal GST; dsDNA, one strand shown
# T1 sequence: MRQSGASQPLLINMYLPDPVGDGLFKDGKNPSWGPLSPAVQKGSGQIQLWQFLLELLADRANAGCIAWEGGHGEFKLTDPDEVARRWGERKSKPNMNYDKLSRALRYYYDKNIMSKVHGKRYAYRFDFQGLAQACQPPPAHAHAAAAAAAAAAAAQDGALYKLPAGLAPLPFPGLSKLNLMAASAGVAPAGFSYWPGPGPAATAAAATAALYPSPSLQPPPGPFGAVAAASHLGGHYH
# Outline: (§1)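 A tag-only sample was pooled with DNA-barcoded human transcription factors that had been expressed in yeast as GST fusions and captured on glutathione beads. The pools were incubated for 30 min at room temperature with 200 nmole of a random double-stranded 16-mer DNA library in Tris/NaCl/DTT/glycerol buffer, then washed, crosslinked with 0.1% formaldehyde, proximity-ligated (BsaI/T4 ligase, 1 h, 37 °C), PCR-amplified and sequenced on an Illumina NextSeq500. Binding signal is each hexamer's read frequency for a factor divided by its frequency for the tag-only sample.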
# ETV5 = ETV5 (Homo sapiens, UniProt P41161 1-510); conditions: protein: recombinant; tags: N-terminal GST; dsDNA, one strand shown
# Outline: as §1
# HSF1 = HSF1 (Homo sapiens, UniProt Q00613 1-529); conditions: protein: recombinant; tags: N-terminal GST; chain copies: 3; dsDNA, one strand shown
# Outline: as §1
# SPIC = biological target: T2, SPIC (Homo sapiens, UniProt Q8N5J4 1-248); conditions: protein: recombinant; tags: N-terminal GST; dsDNA, one strand shown
# T2 sequence: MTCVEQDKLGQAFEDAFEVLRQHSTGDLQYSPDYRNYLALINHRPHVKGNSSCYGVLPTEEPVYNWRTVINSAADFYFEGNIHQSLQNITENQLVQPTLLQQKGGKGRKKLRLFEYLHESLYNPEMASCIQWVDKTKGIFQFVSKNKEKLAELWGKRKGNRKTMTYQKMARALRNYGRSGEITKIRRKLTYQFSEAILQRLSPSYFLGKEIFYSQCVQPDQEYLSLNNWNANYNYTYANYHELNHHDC
# Outline: as §1
# ELF4 = ELF4 (Homo sapiens, UniProt Q99607 1-663); conditions: protein: recombinant; tags: N-terminal GST; dsDNA, one strand shown
# Outline: as §1
# ELK4 = biological target: T3, ELK4 (Homo sapiens, UniProt P28324-2 1-405); conditions: protein: recombinant; tags: N-terminal GST; dsDNA, one strand shown
# T3 sequence: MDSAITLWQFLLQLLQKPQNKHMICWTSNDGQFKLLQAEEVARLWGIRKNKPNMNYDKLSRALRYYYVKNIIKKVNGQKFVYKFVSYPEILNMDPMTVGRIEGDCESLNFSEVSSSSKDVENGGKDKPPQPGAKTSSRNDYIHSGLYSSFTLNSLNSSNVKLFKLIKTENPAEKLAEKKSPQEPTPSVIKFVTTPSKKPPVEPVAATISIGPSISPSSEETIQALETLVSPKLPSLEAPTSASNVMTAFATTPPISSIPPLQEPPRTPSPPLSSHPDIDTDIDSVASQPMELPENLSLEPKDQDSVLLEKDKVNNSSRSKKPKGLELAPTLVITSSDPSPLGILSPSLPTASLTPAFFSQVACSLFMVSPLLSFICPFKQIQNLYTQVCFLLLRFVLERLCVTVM
# Outline: as §1
# ETV2 = biological target: T4, ETV2 (Homo sapiens, UniProt O00321 1-342); conditions: protein: recombinant; tags: N-terminal GST; dsDNA, one strand shown
# T4 sequence: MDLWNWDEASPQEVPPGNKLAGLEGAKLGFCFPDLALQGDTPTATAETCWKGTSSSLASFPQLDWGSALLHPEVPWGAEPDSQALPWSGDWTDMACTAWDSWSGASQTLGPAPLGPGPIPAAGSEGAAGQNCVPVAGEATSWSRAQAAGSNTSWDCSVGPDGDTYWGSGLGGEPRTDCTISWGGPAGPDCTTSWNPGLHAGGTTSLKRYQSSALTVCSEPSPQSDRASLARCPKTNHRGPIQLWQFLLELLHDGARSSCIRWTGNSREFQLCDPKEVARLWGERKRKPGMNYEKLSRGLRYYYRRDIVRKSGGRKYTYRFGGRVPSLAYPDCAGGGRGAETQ
# Outline: as §1
# ELF3 = biological target: T5, ELF3 (Homo sapiens, UniProt P78545 1-371); conditions: protein: recombinant; tags: N-terminal GST; dsDNA, one strand shown
# T5 sequence: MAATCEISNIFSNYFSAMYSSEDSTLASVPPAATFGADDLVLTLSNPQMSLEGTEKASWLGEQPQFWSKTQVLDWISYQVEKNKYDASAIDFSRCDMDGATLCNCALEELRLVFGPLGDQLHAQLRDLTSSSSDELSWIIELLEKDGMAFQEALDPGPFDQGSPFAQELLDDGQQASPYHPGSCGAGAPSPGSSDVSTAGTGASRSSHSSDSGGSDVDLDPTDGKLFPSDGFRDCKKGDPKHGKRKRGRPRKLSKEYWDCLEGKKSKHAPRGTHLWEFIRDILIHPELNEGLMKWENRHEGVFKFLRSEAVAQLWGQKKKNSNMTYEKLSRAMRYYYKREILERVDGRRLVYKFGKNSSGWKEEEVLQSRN
# Outline: as §1
# CRX = CRX (Homo sapiens, UniProt O43186 1-299); conditions: protein: recombinant; tags: N-terminal GST; dsDNA, one strand shown
# Outline: as §1
# ETV1 = ETV1 (Homo sapiens, UniProt P50549 1-477); conditions: protein: recombinant; tags: N-terminal GST; dsDNA, one strand shown
# Outline: as §1
# Chain of HSF1 (Q00613 whole entry): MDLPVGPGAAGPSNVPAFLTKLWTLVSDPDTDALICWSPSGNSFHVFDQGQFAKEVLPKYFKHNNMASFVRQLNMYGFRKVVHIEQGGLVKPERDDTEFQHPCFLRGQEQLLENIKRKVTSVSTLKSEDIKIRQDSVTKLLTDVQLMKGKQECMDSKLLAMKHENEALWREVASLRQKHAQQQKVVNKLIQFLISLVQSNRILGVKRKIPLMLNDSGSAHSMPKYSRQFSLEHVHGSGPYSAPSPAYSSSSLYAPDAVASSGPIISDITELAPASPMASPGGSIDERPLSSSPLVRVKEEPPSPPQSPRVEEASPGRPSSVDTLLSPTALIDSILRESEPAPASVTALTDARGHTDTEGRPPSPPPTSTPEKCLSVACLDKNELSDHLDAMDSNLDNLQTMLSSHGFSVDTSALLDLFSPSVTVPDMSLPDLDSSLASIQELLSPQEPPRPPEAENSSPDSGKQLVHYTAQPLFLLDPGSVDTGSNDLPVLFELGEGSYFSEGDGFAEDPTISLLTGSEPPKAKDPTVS
# Chain of ETV1 (P50549 whole entry): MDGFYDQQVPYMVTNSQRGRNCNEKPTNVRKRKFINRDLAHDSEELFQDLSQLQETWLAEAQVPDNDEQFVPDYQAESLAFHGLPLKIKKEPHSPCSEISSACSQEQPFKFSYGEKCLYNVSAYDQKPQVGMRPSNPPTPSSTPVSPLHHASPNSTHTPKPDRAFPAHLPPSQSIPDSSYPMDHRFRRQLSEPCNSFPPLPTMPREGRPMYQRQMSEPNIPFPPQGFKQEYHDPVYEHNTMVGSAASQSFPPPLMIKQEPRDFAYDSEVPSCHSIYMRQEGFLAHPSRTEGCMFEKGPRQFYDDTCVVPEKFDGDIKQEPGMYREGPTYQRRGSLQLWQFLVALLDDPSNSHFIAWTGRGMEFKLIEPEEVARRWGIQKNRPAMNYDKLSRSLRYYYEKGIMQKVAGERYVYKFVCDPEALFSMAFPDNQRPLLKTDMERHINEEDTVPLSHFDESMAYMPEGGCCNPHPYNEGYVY
# Chain of CRX (O43186 whole entry): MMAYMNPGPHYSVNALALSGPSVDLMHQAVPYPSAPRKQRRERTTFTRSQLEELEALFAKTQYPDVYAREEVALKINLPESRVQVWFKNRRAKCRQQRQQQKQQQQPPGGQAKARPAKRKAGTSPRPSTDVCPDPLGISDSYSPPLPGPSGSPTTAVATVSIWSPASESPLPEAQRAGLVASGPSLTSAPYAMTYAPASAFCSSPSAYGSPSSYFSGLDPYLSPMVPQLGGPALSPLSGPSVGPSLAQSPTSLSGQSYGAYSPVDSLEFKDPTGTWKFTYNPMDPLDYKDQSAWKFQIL
# Chain of ETV5 (P41161 whole entry): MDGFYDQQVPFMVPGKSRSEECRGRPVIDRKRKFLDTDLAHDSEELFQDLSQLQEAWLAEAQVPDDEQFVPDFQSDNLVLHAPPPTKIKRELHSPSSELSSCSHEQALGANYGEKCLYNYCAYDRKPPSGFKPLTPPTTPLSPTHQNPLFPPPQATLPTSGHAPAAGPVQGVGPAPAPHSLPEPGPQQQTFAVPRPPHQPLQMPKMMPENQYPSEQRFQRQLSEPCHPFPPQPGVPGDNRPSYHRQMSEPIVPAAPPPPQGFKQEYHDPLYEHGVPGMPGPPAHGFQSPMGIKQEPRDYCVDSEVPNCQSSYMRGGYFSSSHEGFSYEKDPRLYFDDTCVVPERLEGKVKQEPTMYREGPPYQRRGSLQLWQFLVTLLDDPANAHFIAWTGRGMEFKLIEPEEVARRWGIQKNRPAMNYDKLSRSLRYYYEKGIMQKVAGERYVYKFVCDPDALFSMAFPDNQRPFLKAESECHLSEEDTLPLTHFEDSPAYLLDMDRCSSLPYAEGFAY
# Chain of ELF4 (Q99607 whole entry): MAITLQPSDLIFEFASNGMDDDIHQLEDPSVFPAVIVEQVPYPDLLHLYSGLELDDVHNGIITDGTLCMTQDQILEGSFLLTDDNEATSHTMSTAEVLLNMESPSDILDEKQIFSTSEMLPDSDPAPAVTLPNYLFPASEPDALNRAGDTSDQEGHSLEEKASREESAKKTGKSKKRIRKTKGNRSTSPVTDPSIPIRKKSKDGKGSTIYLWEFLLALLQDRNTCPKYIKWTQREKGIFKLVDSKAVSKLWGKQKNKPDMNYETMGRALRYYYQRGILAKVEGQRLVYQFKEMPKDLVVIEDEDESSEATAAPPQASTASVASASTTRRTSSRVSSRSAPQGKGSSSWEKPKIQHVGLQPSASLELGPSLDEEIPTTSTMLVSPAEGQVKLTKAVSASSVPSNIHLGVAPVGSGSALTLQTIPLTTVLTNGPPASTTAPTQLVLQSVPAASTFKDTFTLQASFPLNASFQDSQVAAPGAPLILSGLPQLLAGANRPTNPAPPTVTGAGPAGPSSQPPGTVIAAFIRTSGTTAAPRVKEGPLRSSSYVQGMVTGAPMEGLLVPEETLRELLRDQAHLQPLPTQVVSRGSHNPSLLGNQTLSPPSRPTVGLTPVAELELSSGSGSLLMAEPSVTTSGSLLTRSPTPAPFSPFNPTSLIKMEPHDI
sequence,measurement,setting,value
TATGGC,binding signal,FEV,"1.36 fold enrichment (6-mer frequency, TF over GST control)"
same,binding signal,ETV5,"1.33 fold enrichment (6-mer frequency, TF over GST control)"
same,binding signal,HSF1,"1.2 fold enrichment (6-mer frequency, TF over GST control)"
same,binding signal,SPIC,"1.17 fold enrichment (6-mer frequency, TF over GST control)"
same,binding signal,ELF4,"1.2 fold enrichment (6-mer frequency, TF over GST control)"
same,binding signal,ELK4,"1.2 fold enrichment (6-mer frequency, TF over GST control)"
same,binding signal,ETV2,"1.41 fold enrichment (6-mer frequency, TF over GST control)"
same,binding signal,ELF3,"1.29 fold enrichment (6-mer frequency, TF over GST control)"
same,binding signal,CRX,"1.34 fold enrichment (6-mer frequency, TF over GST control)"
same,binding signal,ETV1,"1.25 fold enrichment (6-mer frequency, TF over GST control)"
